# Assay results published in PubChem BioAssay (EPA / NIEHS).
# Calls of active or inactive are those of the source. How the source made its calls: active means hit-call score of the fitted dose curve at least 0.9, where 1 is the maximum; inactive means score below 0.9.
# Read-out: Paternally Expressed 10 (PEG10), PEG10 (gene 23089)
# Assay: LTEA_HepaRG_PEG10: Life Technologies and Expression Analysis (LTEA) Assay for Paternally Expressed 10 (PEG10) using HepaRG (AID 2283520);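 on AC50: PEG10 transcript by qRT-PCR normalised to ACTB GAPDH and POLR2A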
# Conditions: mRNA level, 48 h; actives raise or lower the signal
# Protocol: LTEA_HepaRG is a cell based, multiplexed-readout assay that uses HepaRG, a human liver cell line, with measurements taken at 48 hours after chemical dosing on a 96-well plate.LTEA_HepaRG_PEG10 is one of 102 assay component(s) measured in the LTEA HepaRG cell culture assay. It is a marker of Cell proliferation, survival, death.Data from the assay component LTEA_HepaRG_PEG10 was analyzed into 1 endpoint. This assay endpoint, LTEA_HepaRG_PEG10, was analyzed with bidirectional fitting relative to DMSO as the negative control and baseline of activity. Using a type of inducible reporter, measures of mRNA induction for gain or loss-of-signal activity can be used to understand regulation of transcription factor activity. To generalize the intended target to other relatable targets, this assay endpoint is annotated to the dna binding intended target family, where the subfamily is xenobiotic metabolism.
# A total of 1060 chemcials from the ToxCast library were tested in eight-point concentration-response experiments. Cell culture and cytotoxicity assays were conducted at Thermo Fisher Scientific's Custom Services facility (Madison, WI). A single lot of human HepaRG cells (Thermo Fisher Scientific, Frederick, MD) was used for the cell culture experiments. 96-well format collagen type I coated plates of human HepaRG cells were prepared using established methods. Briefly, cryopreserved HepaRG cells were thawed, plated at a density of approximately 100,000 cells/well in HepaRG Thaw, Plate, and General Purpose media (HPRG770, Thermo Fisher Scientific), and incubated for 48 hours. 0.5% DMSO was selected as vehicle control to balance the requisite need of DMSO in HepaRG cultures to maintain differentiation (for example, baseline metabolism, proportions of hepatocytes vs. cholangiocytes), while enabling further hepatic receptor pathway activation (for example, PXR and CAR) in response to chemical exposure. 48 hours after plating, the culture medium was replaced with HepaRG Serum-Free Incudtion Media. Cells were exposed to each test chemical in duplicate and maintained in CO2 incubators for another 48 hours. Chemical plates were thawed to room temperature and 200x concentrations of treatment groups were prepared. 8-point conentration-reponse curves were made with the highest exposure at 100 uM, followed by half-log dilutions, all in 0.5% DMSO. Each test plate contained variouse controls, induction positive controls (1mM phenobarbital), cytotoxicity positive controls ([…] aflatoxin B1), vehicle controls (0.5% DMSO), and total lysis controls (0.5% DMSO). Cell morphology images were taken using an Essen IncuCyte FLR automated microscope, with six 96-well plates imaged in about 24 minutes. Images were captured and exported and JPEG files. Spent culture media was transfered to black-well plates for the LDH assay, and remaining media was sorted at -80 C for later use. Cells were treated with RLT buffer and frozen until shipped for gene expression analysis. Total RNA was isolated from the cell suspension in 75 uL of Buffer RLT (Qiagen, Germantown, MD 20874) by Quintiles/Expression Analysis (Durham, NC) using a custom isolation procedure. Total RNA from each plate well was transferred to a preamplification plate. Fluidigm's 96.96 Dynamic ArrayTM (Fluidigm, Amsterdam, the Netherlands) technology was used for gene expression analyses by quantitative reverse transcription polymerase chain reaction (qRT-PCR, performed by Quintiles/Expression Analysis, Durham, NC)89. Standard TaqManTM Assays (Applied Biosystems/ThermoFisher Scientific, Foster City, CA) were used to assess the expression of 93 genes selected based on their selectivity and sensitivity to important hepatic receptors known to be modulated by environmental chemicals; importance in human hepatocyte functionality; and hepatotoxicity. […]
SMILES,outcome,AC50
CCCCc1ccccc1,inactive,
ClC(Cl)(Cl)c1ccccc1,inactive,
Cc1cccc(N)c1,inactive,
O=P(Oc1ccccc1)(Oc1ccccc1)Oc1ccccc1,inactive,
OCC1CO1 (stereo not given),inactive,
ClC(Cl)c1ccccc1,inactive,
CC(C)(C)c1ccc(O)cc1,inactive,
CCC(C)(C)c1ccc(O)cc1,inactive,
CCCN(CCC)c1c([N+](=O)[O-])cc(C(C)C)cc1[N+](=O)[O-],,43.3 µM (active)
COCCOCCO,inactive,
CCOS(=O)(=O)OCC,inactive,
O=[N+]([O-])c1ccccc1,inactive,
CCOP(=S)(Oc1ccc([N+](=O)[O-])cc1)c1ccccc1 (stereo not given),inactive,
O=C(O)C1C(C(=O)O)C2(Cl)C(Cl)=C(Cl)C1(Cl)C2(Cl)Cl (stereo not given),inactive,
[N-]=[N+]=[N-],inactive,
CSC(C)(C)C=NO,inactive,
c1cc2c3c(cccc3c1)CC2,inactive,
c1ccc(OP(Oc2ccccc2)Oc2ccccc2)cc1,inactive,
CCCCCCCc1ccc(O)cc1,inactive,
CC(Cc1ccc(OCC(=O)O)cc1)NCC(O)c1csc(C(F)(F)F)n1 (stereo not given),,0.0862 µM (active)

SMILES,outcome,AC50
c1nc[nH]n1,inactive,
CCOP(=S)(OCC)SCSCC,inactive,
c1ccc2c(c1)Nc1ccccc1S2,,77.1 µM (active)
O=P1(N(CCCl)CCCl)NCCCO1 (stereo not given),inactive,
Nc1cc2c3c(c1)C(c1ccccc1)=N[C@@H](NC(=O)c1cccnc1)C(=O)N3CC2,inactive,
ClC1=C(Cl)C2(Cl)C3C(Cl)C(Cl)CC3C1(Cl)C2(Cl)Cl (stereo not given),,2.31 µM (active)
CCCCN(CCCC)SN(C)C(=O)Oc1cccc2c1OC(C)(C)C2,inactive,
Cc1ccc([N+](=O)[O-])cc1C,inactive,
Nc1ccc2ccccc2c1,inactive,
CC(Cl)(Cl)C(=O)O,inactive,
CC(C)(C)OOC(C)(C)C,inactive,
O=[N+]([O-])c1ccc(Cl)c(Cl)c1,inactive,
O=C(O)C(Cl)Cl,inactive,
CCOC(=O)c1ccccc1C(=O)OCC,inactive,
Cc1ccc(N)cc1N,inactive,
CCOc1ccc(C(C)(C)COCc2cccc(Oc3ccccc3)c2)cc1,inactive,
CN(C)C(=O)Cl,inactive,
CCC1(c2ccccc2)C(=O)N=C(O)NC1=O (stereo not given),inactive,
CCCCN(CCCC)N=O,inactive,
Nc1ccc(Cl)cc1,inactive,
